Assay outcomes as filed in PubChem.
RE007 growth inh = qHTS Assay for Inhibitors of the HIV-1 protein Vpr; Potency, µM (doses to about 92.2 µM), for the others: at the top dose activity change, negative = less growth, usual class: inhibitors; 0.21% of 360,000 active; S. pombe RE007 Vpr strain, BacTiter-Glo ATP luminescence, 24 h; active = well fitted falling curve with a large enough effect; inconclusive = small, poorly fitted or top-dose-only effect; inactive = no such curve, though single readings can be large or run the other way; note: potency is the fitted concentration of half-maximal effect; % is set by controls: 0 for no effect and ±100 for the full control effect; nearly all actives have a fitted effect of over 50% in size
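Fission yeast strain RE007, carrying one chromosomally integrated HIV-1 vpr copy, was seeded at OD 0.01 in PMG+AL medium with 23 nL pinned compound. After 24 h at 30 °C and 99% humidity, viability was read by BacTiter-Glo luminescence.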
Shiga inhibitor = A qHTS for Small Molecule Inhibitors of Shiga Toxin | 9.2% of 290,000 active | Vero cells, Shiga toxin protein synthesis inhibition reporter | inhibition, % at 38.7 µM; in the data active = inhibition mostly above about 28%, no sharp cut-off; inactive = mostly below about 43%; note: 0% is about no effect
Cycloheximide cs = Cycloheximide Counterscreen for Small Molecule Inhibitors of Shiga Toxin; cell reporter, cycloheximide protein synthesis inhibition counterscreen; max response, %; 12% of 300,000 active; in the data active = max response mostly above about 13%, no sharp cut-off; inactive = mostly below about 14%; note: read at 38.3 µM for the half of the compounds with a filed dose; 0% is about no effect
Tb PYK inh = qHTS of Trypanosoma Brucei Inhibitors | TbPYK enzyme, Kinase-Glo Plus ATP luminescence, 45 min | AID 624173, 2012 | Potency, µM (titrated, usually from 76.8 µM), for the others: at the top dose activity, negative = inhibition, hits mostly inhibitors | pyruvate kinase (Trypanosoma brucei), Q57TT1 | 0.12% of 410,000 active; note: potency is the fitted concentration of half-maximal effect; % is set by controls: 0 for no effect and ±100 for the full control effect; nearly all actives have a fitted effect of over 50% in size
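Enzyme and substrate buffer are dispensed first and compound is pin-transferred. ADP at 130 uM final then starts the reaction, which runs 45 min at room temperature. Detection reagent is added for 10 min before luminescence is imaged.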
FBPA Giardia inh = qHTS Assay for Inhibitors of Fructose-1,6-bisphosphate Aldolase from Giardia Lamblia. A8B2U2. purified Giardia FBPA. Potency, µM (titrated, usually from 59.6 µM), without a hit: at the highest dose activity, negative = inhibition, most hits filed as inhibitors. 0.71% of 290,000 active. AID 2451, 2010; note: potency is the fitted concentration of half-maximal effect; % is set by controls: 0 for no effect and ±100 for the full control effect; nearly all actives have a fitted effect of over 55% in size
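40 nM FBPA preincubated 10 min at RT with compound (up to 57.5 uM final), then substrate plus GAPDH/TPI/NAD/arsenate coupling and diaphorase/resazurin added. Fluorescence read after 20 min at RT, 525/598 nm.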
LmPK inh = qHTS Assay for Inhibitors of Leishmania Mexicana Pyruvate Kinase (LmPK) | purified LmPK, Kinase-Glo ATP luminescence, 1 h | 0.37% of 290,000 active | AID 1721, 2009 | Potency, µM (doses to about 57.5 µM), for the others: at the top dose activity change, negative = inhibition, usual class: inhibitors | Q27686; note: potency is the fitted concentration of half-maximal effect; % is set by controls: 0 for no effect and ±100 for the full control effect
Target sequence (Q27686 whole entry, looked up): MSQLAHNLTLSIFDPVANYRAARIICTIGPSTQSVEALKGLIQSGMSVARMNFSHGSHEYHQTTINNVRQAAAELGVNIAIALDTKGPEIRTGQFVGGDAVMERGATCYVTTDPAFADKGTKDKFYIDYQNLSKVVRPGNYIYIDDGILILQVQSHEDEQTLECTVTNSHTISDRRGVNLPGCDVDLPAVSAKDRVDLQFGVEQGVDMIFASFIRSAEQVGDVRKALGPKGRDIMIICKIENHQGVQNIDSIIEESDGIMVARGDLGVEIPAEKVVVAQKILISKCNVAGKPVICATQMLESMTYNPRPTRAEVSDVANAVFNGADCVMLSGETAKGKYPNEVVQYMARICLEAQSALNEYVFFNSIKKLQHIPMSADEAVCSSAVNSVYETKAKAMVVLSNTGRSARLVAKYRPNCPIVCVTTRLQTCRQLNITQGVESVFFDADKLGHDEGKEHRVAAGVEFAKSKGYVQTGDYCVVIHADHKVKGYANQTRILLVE
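ATP generated from ADP (0.1 mM) and PEP (0.5 mM) by 0.1 nM LmPK over 1 h at room temperature (pH 7.2 imidazole buffer) was detected by coupled luciferase luminescence. Values were normalized to uninhibited and no-enzyme wells.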
* hit, by the source's call; ? = inconclusive; · = no result shown; + = active, no number; [ ] = dose if it differs, or a comment. Many of the other results were omitted from the sample, so hits are more common in it than they were. Unless noted, calls come from the whole dose curve; as a rule, active = well fitted curve in the direction sought with a large enough effect; inconclusive = small, poorly fitted or top-dose-only effect, or another doubt; inactive = no such curve, though single readings can be large; an effect the other way counts as inactive or inconclusive.

SMILES	RE007 growth inh	Shiga inhibitor	Cycloheximide cs	Tb PYK inh	FBPA Giardia inh	LmPK inh
Cc1ccc(F)cc1CNC(=O)C1CCC(=O)N(CCc2ccccc2)C1 (centres undefined)	4.5%	12.5	9.1	3.1%	5.9%	-0.2%
Cc1cccc2sc(NC(=O)CSCc3ccccc3)nc12	-25.6%	62.4	18.1*	-2.7%	1.4%	2.5%
CCn1cnc2cc(NCc3ccc(Br)cc3)ccc21	-8.7%	67.1*	39.7*	-17.6%	11.1%	-0.9%
Cc1ccc2[nH]c(SCC(=O)N3CCOCC3)nc2c1C	8.7%	97.9*	52.2*	-1.5%	1.7%	-3.6%
CCOC(=O)C1(Cc2cccc(OC)c2)CCCN(Cc2cc(OC)c(O)c(OC)c2)C1 (centres undefined)	1.6%	-8.5	12.1	-2.0%	?	1.4%
COc1ccc(NC(=O)c2[nH]c(C)c(C(C)=O)c2C)cc1Cl	1.8%	55.6	59.9*	-28.1%	?	-1.8%
O=C(NCc1cccs1)c1noc2c1CCCCC2	-14.8%	53.7*	23.0*	-0.2%	2.7%	-9.8%
O=C(Nc1ccc(-c2noc(CCc3ccccc3)n2)cc1)c1cccnc1	0.6%	39.8*	27.1*	4.0%	?	-2.4%
COc1cc(OC)c(NC(=O)CN(C)S(=O)(=O)c2ccc3c(c2)CCCC(=O)N3)cc1Cl	·	·	·	-7.5%	·	·
CCCCCCCCCCCCCCCC[N+](C)(C)Cc1ccccc1	·	·	·	7.8%	·	·
O=C(O)Cn1cc(/C=C2/NC(=O)N(c3ccc(Cl)cc3)C2=O)c2ccccc21	-8.3%	6.5	-8.1	-7.1%	8.1%	7.2%
O=C(NCCCCc1ccccc1)c1ccc(Br)cc1	-7.7%	55.7*	38.1*	-0.4%	0.7%	-3.8%
Cc1cccnc1NC(=O)c1sc2ccccc2c1Cl	-28.3%	90.0*	50.7*	-0.4%	·	-2.9%
CC(C)(C)OC(=O)N1CCC[C@H]1C(O)(c1ccccc1)c1ccccc1	·	·	·	·	0.0%	·
O=C(CCC(=O)c1cccs1)OCC(=O)c1ccccc1	3.6%	·	·	3.2%	·	·
CCCC/C=C/C(NC(=O)C(C)(C)C)c1ccccc1 (centres undefined)	·	·	·	·	-1.0%	·
O=C(Nc1ccc(Br)cc1)c1cc(Br)c(Br)s1	·	·	·	5.2%	·	·
O=[N+]([O-])c1cccc(NC(=S)N2CCc3ccccc3C2)c1	8.6%	79.2*	58.7*	-4.8%	-15.3%	-2.5%
CC(=O)c1cccc(NC(=O)Nc2ccccc2)c1	9.8%	61.8*	25.7*	3.0%	0.9%	-1.5%
COc1ccc(CNC(=O)CCCn2ncn3c(cc4occc43)c2=O)cc1	23.7%	-4.6	11.6	4.8%	-9.6%	5.2%
O=C(/C=C/c1ccccc1)c1c[nH]c2ccccc12	-6.8%	64.0*	34.2*	4.2%	-0.2%	-5.5%
CCn1cc(Cl)c(C(=O)Nc2ccccc2C(N)=O)n1	9.1%	19.6	28.8*	2.0%	3.2%	4.2%
Cc1ccc(-c2nc3ccccc3o2)cc1NC(=O)c1ccc2c(c1)OCO2	0.4%	125.7*	50.3*	16.5%	3.8%	-5.4%
Cc1ccc(NC(=O)c2ccc(Cl)c(NC(=O)c3cccs3)c2)cc1	-16.6%	45.4	52.6*	-3.6%	·	-5.1%
CO[C@@H]1COC(=O)[C@H](C)NC(=O)[C@@H](C)COC(=O)CCC[C@H]1C	·	·	·	·	1.9%[12.9 µM]	·
SMILES	RE007 growth inh	Shiga inhibitor	Cycloheximide cs	Tb PYK inh	FBPA Giardia inh	LmPK inh
N#Cc1cccc(-c2nc3cnc(N4CCOCC4)nc3n(C3CC3)c2=O)c1	·	·	·	·	1.3%	·
CC(C)c1ccc(/C=N/NC(=O)c2ccccn2)cc1	17.6%	13.0	31.5*	-15.6%	-17.1%	14.1µM*
O=C(N/N=C/c1cnc(N2CCOCC2)s1)c1ccccc1	17.6%	37.5	19.8*	0.5%	-1.5%	-1.5%
O=C(NCC(c1ccc2c(c1)OCO2)N1CCN(c2ccccc2)CC1)C(=O)Nc1ccc(F)cc1 (centres undefined)	·	·	·	-4.7%	·	·
C=CCOC(=O)C(=O)/C=C/c1ccc2c(c1)Cc1ccccc1-2	-5.9%	25.2	14.1*	-3.0%	-6.0%	-2.5%
O=C(Nc1ccc2c(c1)oc1ccccc12)c1ccncc1	13.3%[3.69 µM]	67.5*	50.9*	·	6.3%	-3.5%
COc1cccc(-c2cn3nc4c(nc3n2)CCCC4)c1	?	27.0	15.6*	?	?	11.2µM*
Fc1cccc(NC(=S)N2CCc3ccccc32)c1	11.9%	35.8	30.8	1.7%	·	-1.2%
C=CCn1c(C)cc(C)c(C#N)c1=O	-11.3%	33.7	0.1	-4.4%	13.3%	5.7%
O=C(Nc1ccc(Br)cc1)Nc1ccccc1F	-7.4%	107.2*	49.8*	1.8%	0.4%	?
Cc1cccc(C)c1Nc1c(-c2ccccc2Cl)nc2cnccn12	·	·	·	-3.7%	·	·
CSc1ccccc1NC(=O)Nc1cccc(Cl)c1	-22.6%	83.9*	40.8*	-7.2%	7.5%	-6.0%
O=C(CCl)N(C/C=C/c1ccccc1)c1ccc2c(c1)OCCO2	34.2%	164.4*	52.0*	-6.5%	-28.6%	0.7%
COCOc1ccc(Br)cc1C(=O)[C@H]1O[C@H]1c1cccc(OC)c1	·	·	·	·	0.4%[12.9 µM]	·
N#C/C(=N\Nc1ccccc1[N+](=O)[O-])C(=N)N1CCCCC1	-22.2%	66.9*	30.6*	-2.3%	-16.5%	-2.4%
Cc1nc2ccc(S(=O)(=O)CCC(=O)Nc3ccc(C)c(C)c3)cc2s1	·	·	·	1.0%	·	·
Cc1ccc(-n2nc(CO)c(C(=O)NCc3cccnc3)n2)cc1	·	·	·	-1.5%	·	·
COC(=O)c1c(-c2cccc(OC)c2)csc1N	9.3%	26.8	-2.4	-16.6%	-21.1%	-2.4%
Cc1cc(C)c(C#N)c(SCc2ccccc2[N+](=O)[O-])n1	·	-8.1	-0.2	-10.4%	-0.7%	-1.6%
COCCNc1oc(-c2ccc(Cl)cc2)nc1C#N	6.5%	70.4*	38.1*	-7.4%	-2.1%	-0.1%
C=C1CCC2C(CC2(C)C)C(=O)CCC1O (centres undefined)	·	·	·	·	-8.0%	·
COc1ccc(-c2cnc3c(-c4ccc(F)cc4)cnn3c2N)cc1	-15.6%	121.2*	51.0*	0.2%	8.9%	12.7%
CCCCCn1c(=O)[nH]c2cc(C(=O)N3CCN(c4cccc(C(F)(F)F)c4)CC3)ccc2c1=O	·	·	·	5.8%	·	·
N#Cc1nc(COc2ccccc2F)oc1NCc1ccc(F)cc1	-4.1%	64.5*	35.3*	-4.7%	-0.4%	6.5%
